Growth data for 39 compounds are collected here from PubChem BioAssay (NCI).

This is part of a sample that, as a whole, favours compounds with a hit. Of some 83,000 tested, about 20% had one in any assay.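 Treatment: one concentration, 48 hours, 96-well format. Scoring: percent growth, with anything below 10 considered active.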 A number with no mark means an inactive call. Active and inactive are the calls of the source.

The first assay relates to LOX IMVI melanoma. Nature of the assay: NCI-60 one-dose screen, 48 h (100 = growth as untreated, 0 = no growth, -100 = all killed). To be noted: 10 µM unless noted.
Take `O=CNc1ccc2c(c1)Cc1cccc(NC=O)c1-2`: the growth was 90.5%.
The same measure, in the same setting: the value for `FC(F)(F)c1[nH]ncc1-c1nc2ccc3n[nH]c(C#Cc4cccnc4)c3c2c2c1CCCC2` was 33.6%; that for `CCOc1cc2ncc(C#N)c(Nc3ccc(OCc4cccc(F)c4)c(Cl)c3)c2cc1NC(=O)CCCCC1CCSS1` (centres undefined) was 79.5%; that for `O=C(COc1ccc(-c2nc3cc(Cl)c(Cl)cc3[nH]2)cc1)N=Nc1c(O)[nH]c2ccccc12` was 6.14% (active).
`Nc1n[nH]c2cc(F)c([C@@H]3Nc4ccc5[nH]ncc5c4[C@H]4C5CCC(C5)[C@@H]34)cc12` (some centres undefined): the growth was 12.3%.
The same measure, in the same setting: as for `C#CC(F)(F)[C@]1(O)CC[C@H]2[C@@H]3CCC4=CC(=O)CCC4=C3[C@@H](c3ccc(C(C)=O)cc3)C[C@@]21C`, the figure is 48.9%; as for `CCCOc1cc2ccccc2cc1C(=O)Nc1nc(N)c2c(ccc3nccc32)[nH]1`, -73.7% (active); as for `CCc1nc(N)nc(N)c1C#CC(C)c1cc(-c2ccnc(C)c2)c2oc(C)nc2c1` (centres undefined), -18.8% (active).
As to `Clc1ccc2c(NCCCCNc3nc(N4CCCCC4)nc4ccccc34)ccnc2c1`, the growth was -73.8% (active).
Turning to `O=c1ccccc(-c2ccc(-c3ccco3)cc2)c1O`, the growth is 8.59% (active).
Regarding `CCOC(=O)c1c(C)oc2ncnc(N3CCN(C(=S)Nc4ccccc4)CC3)c12`, the growth is 90.7%.
As for `CCN1CCN(c2nc(NCCNc3ccnc4cc(Cl)ccc34)c3ccccc3n2)CC1`, the growth was -62.9% (active).
Regarding `COc1ccc(-c2n[nH]nc2-c2csc3ccccc23)cc1OC`, the growth is 24.2%.
On to `COc1ccc(O)c(N=Nc2nccs2)c1`, for which the growth was 60.9%.
Same read-out and setting: as for `O=C(Oc1cccnc1)c1ccsc1Nc1ccnc(C(F)(F)F)c1`, the figure is 21.9%; as for `Oc1ccccc1-c1nnc(CNc2ccc(Cl)cc2)o1`, 7.71% (active); as for `NC1=C(Cl)C(=O)c2ccc(S(N)(=O)=O)cc2C1=O`, -85.1% (active).
In the case of `CCOc1cc2ncc(C#N)c(Nc3ccc(F)c(Cl)c3)c2cc1NC(=O)CC1CCSS1` (centres undefined), the growth was -81.2% (active).
On to `Clc1ccc2c(NCCCCNc3nc(N4CCOCC4)nc4ccccc34)ccnc2c1`, for which the growth was -66.6% (active).
As to `Cc1ccc(-c2onc3c(=O)[nH]nc(-c4ccccc4)c23)cc1`, the growth was 37.6%.
Consider `CN(Cc1cc(Cl)cc(Cl)c1O)Cc1cc(Cl)cc(Cl)c1O`, for which the growth was 57.7%.
As to `CCN1CCN(c2nc(NCCCNc3ccnc4cc(Cl)ccc34)c3ccccc3n2)CC1`, the growth was -69.3% (active).
In the case of `CSc1ccc(-c2ccccc(=O)c2O)cc1`, the growth is 9.8% (active).
On the same count and under the same terms, the value for `Clc1ccc2c(NCCCNc3nc(-n4ccnc4)nc4ccccc34)ccnc2c1` was 82.1%; that for `CC1CCNC(C)C1` (centres undefined) was 100%; that for `COc1ccc(NC(=O)c2ccc(/C=C/C(=O)c3ncc[nH]3)cc2)cc1` was 26.9%.
For the compound `O=C1c2cc3c(cc2-c2c1c1ccc(F)cc1c(=O)n2C[C@H](O)[C@H](O)[C@H](O)CO)OCO3`, the growth is -33.5% (active).
`O=C(CCl)Oc1ccc(-c2ccccc2)c(Br)c1`: the growth is 97%.
`CCCCCCN(CCCCCC)C(=N)c1ccnc2ccccc12`: the growth was 30%.
On to `Cc1cc(N2CCCCCC2)nc(NC2CCCC(Nc3ccnc4cc(Cl)ccc34)C2)n1` (centres undefined), for which the growth was -93.1% (active).

A further assay relates to SK-MEL-28 melanoma. The description is as above. To be noted: 10 µM unless noted.
As for `Cn1ccnc1C(=O)/C=C/c1ccc(CC(=O)Nc2ccccc2)cc1`, the growth is 55%.
For the compound `Cc1ccc2oc(=O)cc(C3c4ccc([nH]4)C(c4cc(=O)oc5ccc(C)cc45)c4ccc([nH]4)C(c4cc(=O)oc5ccc(C)cc45)c4ccc([nH]4)C(c4cc(=O)oc5ccc(C)cc45)c4ccc3[nH]4)c2c1` (centres undefined), the growth was -53.2% (active).
For the compound `CC(C)(C)CC(C)(C)c1ccc(OCCOCC[N+](C)(C)Cc2ccccc2)cc1`, the growth is -67% (active).
Still for that read-out and setting: as for `CN1CCN(CCCOc2cccc3nc(Nc4cc(Cl)cc(Cl)c4)ccc23)CC1`, the figure is -51.2% (active); as for `CC(C)C[C@@H](NC(=O)[C@@H](Cc1ccccc1)NC(=O)c1cnccn1)B1Oc2ccc(C[C@H](NC(=O)[C@H](Cc3ccc4c(c3)OB([C@@H](CC(C)C)NC(=O)[C@@H](Cc3ccccc3)NC(=O)c3cnccn3)O4)NC(=O)[C@@H](N)CC3CCC4OB([C@@H](CC(C)C)NC(=O)[C@@H](CC5CCCCC5)NC(=O)C5CNCCN5)OC4C3)C(=O)NCCCC[C@@H]3NC(=O)[C@@H](Cc4ccccc4)NC(=O)[C@H](CC(=O)O)NC(=O)CNC(=O)[C@H](CCCNC(=N)N)NC3=O)cc2O1` (some centres undefined), -31.7% (active).
Take `CCN(CC)c1ccc(/C=N\NC(=O)/C=C/C=C/c2ccc3c(c2)OCO3)c(O)c1`: the growth was 52.1%.
Still for that read-out and setting: the value for `O=S(=O)(Nc1ccc(NS(=O)(=O)c2ccccc2)c(Cl)c1)c1ccccc1` was 107%; that for `COc1ccc(/C=C/c2nc3ccccc3nc2/C=C/c2ccc(OC)cc2)cc1` was 102%.
Take `COc1ccc(/C=C/C(=O)c2cc(O)ccc2O)cc1`: the growth is 109%.
For `O=CNc1ccc2c(c1)Cc1cccc(NC=O)c1-2`, the growth was 112%.
As for `FC(F)(F)c1[nH]ncc1-c1nc2ccc3n[nH]c(C#Cc4cccnc4)c3c2c2c1CCCC2`, the growth is 32.4%.
Regarding `CCOc1cc2ncc(C#N)c(Nc3ccc(OCc4cccc(F)c4)c(Cl)c3)c2cc1NC(=O)CCCCC1CCSS1` (centres undefined), the growth is 101%.
Take `O=C(COc1ccc(-c2nc3cc(Cl)c(Cl)cc3[nH]2)cc1)N=Nc1c(O)[nH]c2ccccc12`: the growth is -49.1% (active).
`Nc1n[nH]c2cc(F)c([C@@H]3Nc4ccc5[nH]ncc5c4[C@H]4C5CCC(C5)[C@@H]34)cc12` (some centres undefined): the growth is 65.8%.
Turning to `C#CC(F)(F)[C@]1(O)CC[C@H]2[C@@H]3CCC4=CC(=O)CCC4=C3[C@@H](c3ccc(C(C)=O)cc3)C[C@@]21C`, the growth was 107%.
Turning to `CCCOc1cc2ccccc2cc1C(=O)Nc1nc(N)c2c(ccc3nccc32)[nH]1`, the growth was -84.9% (active).
With `CCc1nc(N)nc(N)c1C#CC(C)c1cc(-c2ccnc(C)c2)c2oc(C)nc2c1` (centres undefined), the growth is 41.1%.
`Clc1ccc2c(NCCCCNc3nc(N4CCCCC4)nc4ccccc34)ccnc2c1`: the growth was -71.1% (active).
Same read-out and setting: as for `O=c1ccccc(-c2ccc(-c3ccco3)cc2)c1O`, the figure is 30.7%; as for `CCOC(=O)c1c(C)oc2ncnc(N3CCN(C(=S)Nc4ccccc4)CC3)c12`, 107%.
On the same count and under the same terms, as for `CCN1CCN(c2nc(NCCNc3ccnc4cc(Cl)ccc34)c3ccccc3n2)CC1`, the figure is -60.1% (active).
For the compound `COc1ccc(-c2n[nH]nc2-c2csc3ccccc23)cc1OC`, the growth was 50.2%.
On to `COc1ccc(O)c(N=Nc2nccs2)c1`, for which the growth is 115%.
In the case of `O=C(Oc1cccnc1)c1ccsc1Nc1ccnc(C(F)(F)F)c1`, the growth is 89.3%.
`Oc1ccccc1-c1nnc(CNc2ccc(Cl)cc2)o1`: the growth is 32.2%.
The same measure, in the same setting: as for `NC1=C(Cl)C(=O)c2ccc(S(N)(=O)=O)cc2C1=O`, the figure is -84.9% (active).
Turning to `CCOc1cc2ncc(C#N)c(Nc3ccc(F)c(Cl)c3)c2cc1NC(=O)CC1CCSS1` (centres undefined), the growth was -79.1% (active).
Consider `Clc1ccc2c(NCCCCNc3nc(N4CCOCC4)nc4ccccc34)ccnc2c1`, for which the growth was 119%.
As to `Cc1ccc(-c2onc3c(=O)[nH]nc(-c4ccccc4)c23)cc1`, the growth was 66.9%.
For the compound `CN(Cc1cc(Cl)cc(Cl)c1O)Cc1cc(Cl)cc(Cl)c1O`, the growth is 86.9%.
Regarding `CCN1CCN(c2nc(NCCCNc3ccnc4cc(Cl)ccc34)c3ccccc3n2)CC1`, the growth was -66.4% (active).
Consider `CSc1ccc(-c2ccccc(=O)c2O)cc1`, for which the growth is 26.9%.
Regarding `Clc1ccc2c(NCCCNc3nc(-n4ccnc4)nc4ccccc34)ccnc2c1`, the growth is 93.1%.
For the compound `CC1CCNC(C)C1` (centres undefined), the growth was 115%.
As for `COc1ccc(NC(=O)c2ccc(/C=C/C(=O)c3ncc[nH]3)cc2)cc1`, the growth was 102%.
As for `O=C1c2cc3c(cc2-c2c1c1ccc(F)cc1c(=O)n2C[C@H](O)[C@H](O)[C@H](O)CO)OCO3`, the growth was -30.6% (active).
With `O=C(CCl)Oc1ccc(-c2ccccc2)c(Br)c1`, the growth was 107%.
Same read-out and setting: the value for `CCCCCCN(CCCCCC)C(=N)c1ccnc2ccccc12` was 88.4%.
On to `Cc1cc(N2CCCCCC2)nc(NC2CCCC(Nc3ccnc4cc(Cl)ccc34)C2)n1` (centres undefined), for which the growth is -83.5% (active).
